Structures are written as SMILES. Potency and affinity values are given separately. Activity calls are given as the source filed them.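 The calls were made as follows: active = every repeat run showing a signal drop whose fitted half-maximal concentration is at most twice the top tested concentration; inconclusive = repeat runs disagree, or flat partial drop, or poor fit; inactive = the rest.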

The nature of this test: general mammalian cell viability loss – activator set, cherry-pick, cytotoxicity control for miR-122 modulator project, dose response (AID 720690).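 Also: 0% = neutral control wells and -100% = MG132 cytotoxic control wells.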 The note with it: HEK293T viability, CellTiter-Glo luminescence, 48 h; series mostly up to 26 µM; activity change, negative = cytotoxicity: at the top concentration.
Regarding `CN1C(=O)c2cc(NS(=O)(=O)c3ccc(Cl)cc3)ccc2OC[C@H]2O[C@H](CC(=O)N3CCc4ccccc4C3)CC[C@@H]21`, the “activity change, negative = cytotoxicity” value was -15.6% (inactive). With `O=C(NC[C@H]1[C@@H](c2ccccc2)[C@@H](CO)N1CC1CCCC1)c1ccncc1` the figure was -12.6% (inactive); with `CC(=O)Nc1ccc2c(c1)C(=O)N(C)[C@@H]1CC[C@@H](CC(=O)NCc3ccc(Cl)cc3)O[C@H]1CO2`, 0.467% [at 23.5 µM] (inactive); with `CN(C)CCCNC(=O)C[C@H]1CC[C@H]2[C@H](COc3ccc(NC(=O)c4cccc(F)c4)cc3C(=O)N2C)O1`, -18.8% (inactive).

The values above are taken from PubChem BioAssay AID720690 (Broad Institute, 2013).
